Results: PubChem BioAssay AID1159580 (chemical genetic matrix, 2015)
In all, about 5,500 compounds went through this assay and about 2,000 (36%) were called active. Roughly 18% stayed inconclusive and do not appear here. No stated cut-off is given here; in the data, active means normalized growth mostly below about 0.91 (no sharp cut-off); inconclusive means no clear call, values can overlap the other calls; inactive means mostly above about 0.92. The list shows a part of the results.

Assay: chemical genetic growth profiling, strain panel (AID 1159580);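 further: tested at 20 µM; growth read once vehicle control cultures reached saturation at 30 °C; 1 = growth at the plate median or of vehicle wells; lower values mean less growth of the strain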
Settings: S. cerevisiae deletion strains, growth OD

Measured: normalized growth

C[C@H]1CC[C@@H](C(C)(C)O)CC2=C1CC[C@@H]2C
inactive: locus YAL021C, strain ccr4, hits give low values 1 | locus YAL026C, strain drs2, hits give low values 0.984 | locus YAL030W, strain snc1, hits give low values 0.995 | locus YBL061C, strain skt5, hits give low values 0.985 | locus YBR009C, strain hhf1, hits give low values 0.914 | locus YBR023C, strain chs3, hits give low values 0.959 | locus YBR171W, strain sec66, hits give low values 0.978 | locus YBR231C, strain swc5, hits give low values 1.01 | locus YBR279W, strain paf1, hits give low values 0.996 | locus YCL011C, strain gbp2, hits give low values 0.982 | locus YCL016C, strain dcc1, hits give low values 0.976 | locus YCL061C, strain MRC1, hits give low values 0.995 | locus YCL069W, strain vba3, hits give low values 0.997 | locus YCR088W, strain abp1, hits give low values 0.993 | locus YDL005C, strain med2, hits give low values 0.998 | locus YDL040C, strain nat1, hits give low values 0.983 | locus YDR001C, strain nth1, hits give low values 0.988 | locus YDR069C, strain doa4, hits give low values 0.981 | locus YDR137W, strain rgp1, hits give low values 0.91 | locus YDR159W, strain sac3, hits give low values 0.912 | locus YDR297W, strain sur2, hits give low values 0.988 | locus YDR334W, strain swr1, hits give low values 1.01 | locus YDR335W, strain msn5, hits give low values 0.992 | locus YEL003W, strain gim4, hits give low values 0.984 | locus YEL037C, strain rad23, hits give low values 0.994 | locus YEL061C, strain CIN8 (second series), hits give low values 1 | locus YER015W, strain faa2, hits give low values 1.01 | locus YER016W, strain bim1, hits give low values 0.967 | locus YER111C, strain swi4, hits give low values 0.984 | locus YER155C, strain BEM2 (second series), hits give low values 0.927 | locus YFR010W, strain ubp6, hits give low values 0.962 | locus YGL167C, strain pmr1, hits give low values 0.985 | locus YGL173C, strain kem1, hits give low values 0.961 | locus YGL227W, strain vid30, hits give low values 0.999 | locus YGL240W, strain doc1, hits give low values 0.934 | locus YGL253W, strain hxk2, hits give low values 1 | locus YHR013C, strain ard1, hits give low values 0.999 | locus YHR027C, strain rpn1, hits give low values 0.994 | locus YHR142W, strain chs7, hits give low values 0.884 | locus YJL092W, strain hpr5, hits give low values 0.995 | locus YJL095W, strain BCK1 (second series), hits give low values 0.99 | locus YJL095W, strain BCK1, hits give low values 0.9 | locus YJL115W, strain asf1, hits give low values 0.994 | locus YJL129C, strain trk1, hits give low values 0.983 | locus YJL154C, strain vps35, hits give low values 0.992 | locus YJL164C, strain tpk1, hits give low values 0.965 | locus YJL166W, strain qcr8, hits give low values 0.948 | locus YJL187C, strain SWE1, hits give low values 0.987 | locus YJR066W, strain TOR1, hits give low values 0.92 | locus YKL160W, strain elf1, hits give low values 0.979 | locus YKR026C, strain gcn3, hits give low values 0.97 | locus YKR091W, strain srl3, hits give low values 0.993 | locus YLL001W, strain dnm1, hits give low values 0.991 | locus YLL026W, hits give low values 0.978 | locus YLL041C, strain sdh2, hits give low values 0.993 | locus YLR027C, strain aat2, hits give low values 0.979 | locus YLR221C, strain rsa3, hits give low values 0.924 | locus YLR258W, strain gsy2, hits give low values 0.971 | locus YLR320W, strain mms22, hits give low values 0.896 | locus YLR342W, strain FKS1, hits give low values 0.989 | locus YLR357W, strain rsc2, hits give low values 0.893 | locus YLR370C, strain arc18, hits give low values 0.987 | locus YLR384C, strain iki3, hits give low values 0.995 | locus YML120C, strain ndi1, hits give low values 0.972 | locus YMR058W, strain fet3, hits give low values 0.993 | locus YMR125W, strain sto1, hits give low values 0.977 | locus YMR129W, hits give low values 0.986 | locus YMR205C, strain PFK2, hits give low values 0.896 | locus YMR231W, strain pep5, hits give low values 0.999 | locus YNL071W, strain lat1, hits give low values 0.952 | locus YNL183C, strain NPR1, hits give low values 0.869 | locus YNL209W, strain ssb2, hits give low values 0.995 | locus YNL248C, strain rpa49, hits give low values 0.983 | locus YNL322C, strain KRE1 (second series), hits give low values 0.987 | locus YNR049C, strain mso1, hits give low values 0.995 | locus YOR001W, strain rrp6, hits give low values 0.958 | locus YOR070C, strain gyp1, hits give low values 0.978 | locus YOR080W, strain dia2, hits give low values 1 | locus YOR083W, strain WHI5, hits give low values 0.975 | locus YOR106W, strain vam3, hits give low values 0.972 | locus YOR265W, strain rbl2, hits give low values 0.983 | locus YOR270C, strain vph1, hits give low values 0.97 | locus YOR290C, strain snf2, hits give low values 0.925 | locus YPL051W, strain arl3, hits give low values 0.979 | locus YPL078C, strain atp4, hits give low values 0.986 | locus YPL106C, strain sse1, hits give low values 0.889 | locus YPL240C, strain hsp82, hits give low values 1.01
active: locus YDR195W, strain ref2 0.822 | locus YDR392W, strain spt3, hits give low values 0.552 | locus YHR030C, strain SLT2, hits give low values 0.819 | locus YHR079C, strain IRE1, hits give low values 0.767 | locus YLR113W, strain HOG1, hits give low values 0.764 | locus YLR262C, strain YPT6 (second series), hits give low values 0.841 | locus YOR231W, strain MKK1, hits give low values 0.849 | locus YPL256C, strain CLN2, hits give low values 0.796
